B1: TEX44, Q53QW1 (peptide)
chain: GDLQTWFFPPPPAGSV
Sequence of USP7 53-206, Q93009 (Q93009 53-206): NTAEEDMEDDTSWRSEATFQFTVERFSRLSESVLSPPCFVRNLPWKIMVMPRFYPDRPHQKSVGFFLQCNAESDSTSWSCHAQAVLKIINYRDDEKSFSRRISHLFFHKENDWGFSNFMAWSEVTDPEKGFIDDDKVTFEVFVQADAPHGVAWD
Sequence of YAP1 169-207, P46937 (P46937 169-207): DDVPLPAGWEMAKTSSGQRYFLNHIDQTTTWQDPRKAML
Sequence of VASP 1-114, P50552 (P50552 1-114): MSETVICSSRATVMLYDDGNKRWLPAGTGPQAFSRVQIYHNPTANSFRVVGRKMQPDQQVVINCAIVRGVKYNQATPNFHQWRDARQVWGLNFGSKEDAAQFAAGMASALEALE
B1: the “selected by phage display” value in the assay with VASP 1-114, P50552 was “confidence 2 (active)”.

B2: MEX3B, Q6ZN04 (peptide)
chain: SASSSASSSASSSSVV
On to B2, for which the “selected by phage display” value in the assay with USP7 53-206, Q93009 was “confidence 4 (active)”.

B3: SHROOM3, Q8TF72 (peptide)
chain: VYSMDDFPPPPPHTVA
Regarding B3, the “selected by phage display” value with VASP 1-114, P50552 was “confidence 4 (active)”.

B4: RRAD, P55042 (peptide)
chain: WEQDGGRWLPGHAMAM
As to B4, the “selected by phage display” value with WDR5 21-334, P61964 is “confidence 2 (active)”.

B5: LBR, Q14739 (peptide)
chain: LLNFPPPLPALYELWE
For B5, the “selected by phage display” value with VASP 1-114, P50552 was “confidence 2 (active)”.

B6: STPG3, Q8N7X2 (peptide)
chain: TGTPQESLPTYTQTLR
Take B6: the “selected by phage display” value with YAP1 169-207, P46937 is “confidence 3 (active)”.

B7: TP73, O15350 (peptide)
chain: VPANGEMSSSHSAQSM
Consider B7, for which the “selected by phage display” value in the assay with USP7 53-206, Q93009 was “confidence 3 (active)”.

B8: TMEM158, Q8WZ71 (peptide)
chain: AAATAGAPTALPAYPA
Regarding B8, the “selected by phage display” value with YAP1 169-207, P46937 was “confidence 2 (active)”.

B9: CHMP1B, Q7LBR1 (peptide)
chain: NQAVNFLRMSARVDAV
As for B9, the “selected by phage display” value in the assay with WDR5 21-334, P61964 was “confidence 2 (active)”.

B10: TPSG1, Q9NRR2 (peptide)
chain: YTREGEPLPPPYSLRE
For B10, the “selected by phage display” value in the assay with YAP1 169-207, P46937 was “confidence 3 (active)”.

B11: IPCEF1, Q8WWN9 (peptide)
chain: ASSSSPSLSGTSYSFS
On to B11, for which the “selected by phage display” value with USP7 53-206, Q93009 was “confidence 4 (active)”.

B12: TCF7L2, Q9NQB0 (peptide)
chain: SIAQPSTSSLHSHSSL
B12: the “selected by phage display” value with USP7 53-206, Q93009 is “confidence 3 (active)”.

B13: ISL1, P61371 (peptide)
chain: PGSNSTGSEVASMSSQ
Take B13: the “selected by phage display” value with USP7 53-206, Q93009 was “confidence 3 (active)”.

B14: ZC3H4, Q9UPT8 (peptide)
chain: ARTVLWNPEDLIPLPI
Consider B14, for which the “selected by phage display” value with WDR5 21-334, P61964 was “confidence 2 (active)”.

B15: NLGN1, Q8N2Q7 (peptide)
chain: HEVVLRTAAPPDYTLA
B15: the “selected by phage display” value with YAP1 169-207, P46937 is “confidence 3 (active)”.

B16: TRIP12, Q14669 (peptide)
chain: SSSAASTSSSSSAVAS
For the molecule B16, in the assay with USP7 53-206, Q93009, the “selected by phage display” value was “confidence 2 (active)”.

B17: NHSL1, Q5SYE7 (peptide)
chain: SPVFPPPPPEALIPFA
Consider B17, for which the “selected by phage display” value with VASP 1-114, P50552 was “confidence 3 (active)”.

B18: SMAD1, Q15797 (peptide)
chain: ADTPPPAYLPPEDPMT
Take B18: the “selected by phage display” value with YAP1 169-207, P46937 is “confidence 2 (active)”.

B19: PROSER1, Q86XN7 (peptide)
chain: PVQSPLATAASASTSV
As for B19, in the assay with USP7 53-206, Q93009, the “selected by phage display” value is “confidence 3 (active)”.

B20: NDFIP2, Q9NV92 (peptide)
chain: TEVYGEFYPVPPPYSV
Take B20: in the assay with YAP1 169-207, P46937, the “selected by phage display” value was “confidence 4 (active)”.

B21: ILDR1, Q86SU0 (peptide)
chain: MAWPKLPAPWLLLATW
Turning to B21, in the assay with VASP 1-114, P50552, the “selected by phage display” value is “confidence 2 (active)”.

B22: SCN1A, P35498 (peptide)
chain: TVDANGVVSLVGGPSV
On to B22, for which the “selected by phage display” value with USP7 53-206, Q93009 is “confidence 3 (active)”.

B23: DMTN, Q08495 (peptide)
chain: PAKIETDYWPAPPSLA
In the case of B23, the “selected by phage display” value with VASP 1-114, P50552 was “confidence 2 (active)”.

B24: TMEM59L, Q9UK28 (peptide)
chain: LYPPPSHAAEDSLPPY
For the molecule B24, the “selected by phage display” value with YAP1 169-207, P46937 was “confidence 2 (active)”.

B25: SIPA1, Q96FS4 (peptide)
chain: PQNRTSAYSLEHADLG
B25: the “selected by phage display” value in the assay with WDR5 21-334, P61964 is “confidence 2 (active)”.

B26: INPPL1, O15357 (peptide)
chain: FPPPPLPDSAIFLPPS
B26: the “selected by phage display” value with VASP 1-114, P50552 is “confidence 3 (active)”.

B27: WBP1, Q96G27 (peptide)
chain: PPAYEDVVHRPGTPPP
As to B27, the “selected by phage display” value in the assay with YAP1 169-207, P46937 is “confidence 3 (active)”.

B28: TUBGCP5, Q96RT8 (peptide)
chain: ALSDSPSNSSYVETPR
In the case of B28, the “selected by phage display” value in the assay with USP7 53-206, Q93009 is “confidence 3 (active)”.

B29: XIRP2, A4UGR9 (peptide)
chain: EFPPPPPDVLQTSVDV
Regarding B29, in the assay with VASP 1-114, P50552, the “selected by phage display” value is “confidence 4 (active)”.

B30: RAPH1, Q70E73 (peptide)
chain: FPPPPPETELPLPPIE
As to B30, in the assay with VASP 1-114, P50552, the “selected by phage display” value is “confidence 3 (active)”.

B31: EHMT1, Q9H9B1 (peptide)
chain: SARVNPQDGTNTLTRI
In the case of B31, the “selected by phage display” value with WDR5 21-334, P61964 is “confidence 2 (active)”.

B32: PER3, P56645 (peptide)
chain: GSSGSQEQLVSIASSS
As for B32, the “selected by phage display” value with USP7 53-206, Q93009 was “confidence 3 (active)”.

B33: MRPL43, Q8N983 (peptide)
chain: WPDPPDLPTVDPISSS
Regarding B33, the “selected by phage display” value in the assay with VASP 1-114, P50552 is “confidence 4 (active)”.

B34: SPATA5, Q8NB90 (peptide)
chain: IPTSRSTPYKPIDDRI
Consider B34, for which the “selected by phage display” value with WDR5 21-334, P61964 was “confidence 2 (active)”.

B35: MFSD6, Q6ZSS7 (peptide)
chain: DGKGAKPPEYRNYQIV
On to B35, for which, in the assay with YAP1 169-207, P46937, the “selected by phage display” value is “confidence 3 (active)”.

B36: PDZRN4, Q6ZMN7 (peptide)
chain: SARSTPLTVDRSPDSS
As for B36, in the assay with WDR5 21-334, P61964, the “selected by phage display” value is “confidence 2 (active)”.

B37: SVEP1, Q4LDE5 (peptide)
chain: SARSGYVIQGSSDLIA
On to B37, for which the “selected by phage display” value in the assay with WDR5 21-334, P61964 is “confidence 2 (active)”.

B38: SBNO2, Q9Y2G9 (peptide)
chain: EAFPPPPHFSFPAPLS
For B38, the “selected by phage display” value in the assay with VASP 1-114, P50552 is “confidence 2 (active)”.

B39: FAF2, Q96CS3 (peptide)
chain: IPSEEWPNPPTLQEAG
In the case of B39, the “selected by phage display” value with VASP 1-114, P50552 is “confidence 4 (active)”.

B40: PAX1, P15863 (peptide)
chain: LWPDPPHFLYWSGFLG
B40: in the assay with VASP 1-114, P50552, the “selected by phage display” value was “confidence 2 (active)”.

B41: RNF135, Q8IUD6 (peptide)
chain: QGELLEAPSSSSAPLP
With B41, in the assay with USP7 53-206, Q93009, the “selected by phage display” value was “confidence 2 (active)”.

B42: GAB1, Q13480 (peptide)
chain: SSATLPPPYQLINVPP
Regarding B42, the “selected by phage display” value with YAP1 169-207, P46937 was “confidence 4 (active)”.

B43: PARN, O95453 (peptide)
chain: GISDGPSVSALTNGFD
In the case of B43, in the assay with USP7 53-206, Q93009, the “selected by phage display” value was “confidence 3 (active)”.

B44: ALKBH5, Q6P6C2 (peptide)
chain: SVLPPSYASDRLSGNN
For B44, the “selected by phage display” value in the assay with YAP1 169-207, P46937 is “confidence 2 (active)”.

B45: TMEM52, Q8NDY8 (peptide)
chain: SMAPPAYSLYTPEPPP
For the molecule B45, the “selected by phage display” value in the assay with YAP1 169-207, P46937 is “confidence 3 (active)”.

B46: CYP4A11, Q02928 (peptide)
chain: FPAPPSHWLFGHIQEL
Take B46: the “selected by phage display” value with VASP 1-114, P50552 is “confidence 2 (active)”.

B47: MAGEA8, P43361 (peptide)
chain: ASSSLTVTDSTLWSQS
As to B47, the “selected by phage display” value with USP7 53-206, Q93009 is “confidence 3 (active)”.

B48: AR, P10275 (peptide)
chain: DFTAPDVWYPGGMVSR
Regarding B48, the “selected by phage display” value in the assay with WDR5 21-334, P61964 is “confidence 2 (active)”.

B49: ARID2, Q68CP9 (peptide)
chain: HPPTYVQNVVPQNTPM
As to B49, the “selected by phage display” value with YAP1 169-207, P46937 is “confidence 2 (active)”.

B50: MAGEB18, Q96M61 (peptide)
chain: EYQQVPNSDPPRYEFL
On to B50, for which, in the assay with YAP1 169-207, P46937, the “selected by phage display” value is “confidence 2 (active)”.

B51: ZNF783, Q6ZMS7 (peptide)
chain: LPPYPEHLTSPLSPAQ
As to B51, the “selected by phage display” value in the assay with YAP1 169-207, P46937 was “confidence 2 (active)”.

B52: KIAA1522, Q9P206 (peptide)
chain: SMADFPPPEEAFFSVA
Consider B52, for which the “selected by phage display” value in the assay with VASP 1-114, P50552 was “confidence 2 (active)”.

B53: TMEM52, Q8NDY8 (peptide)
chain: EPPPSYDEAVKMAKPR
Take B53: the “selected by phage display” value with YAP1 169-207, P46937 is “confidence 3 (active)”.

B54: MAMLD1, Q13495 (peptide)
chain: SQVTGMSLQIPSSSTG
In the case of B54, the “selected by phage display” value with USP7 53-206, Q93009 was “confidence 3 (active)”.

B55: UNC13B, O14795 (peptide)
chain: TDSIHSAHSSHSLSRD
For B55, the “selected by phage display” value in the assay with USP7 53-206, Q93009 is “confidence 2 (active)”.

B56: KIF23, Q02241 (peptide)
chain: DVVLQSFPPLPSAEIL
With B56, the “selected by phage display” value with VASP 1-114, P50552 is “confidence 2 (active)”.

B57: NDFIP2, Q9NV92 (peptide)
chain: ASSAPALETDSSPPPY
With B57, the “selected by phage display” value with YAP1 169-207, P46937 was “confidence 2 (active)”.

B58: TBP, P20226 (peptide)
chain: NNSLPPYAQGLASPQG
In the case of B58, the “selected by phage display” value in the assay with YAP1 169-207, P46937 is “confidence 3 (active)”.

B59: VCL, P18206 (peptide)
chain: DFPPPPPDLEQLRLTD
Regarding B59, in the assay with VASP 1-114, P50552, the “selected by phage display” value is “confidence 2 (active)”.

B60: ANKRD17, O75179 (peptide)
chain: PSAMLPIYPAIDIDAQ
For the molecule B60, in the assay with YAP1 169-207, P46937, the “selected by phage display” value is “confidence 2 (active)”.

B61: C1orf159, Q96HA4 (peptide)
chain: LVPPALDLSWIWPAPP
In the case of B61, the “selected by phage display” value with VASP 1-114, P50552 was “confidence 3 (active)”.

B62: DVL2, O14641 (peptide)
chain: APHPYSPQPPPYHELS
On to B62, for which the “selected by phage display” value with YAP1 169-207, P46937 was “confidence 3 (active)”.
